# MenB inh: Mtb MenB enzyme inhibition; P9WNP5; MenB enzyme assay, absorbance read-out; inhibition, % (concentration not given with the values); 0.43% of 100,000 active; AID 540299; in the data active = inhibition above about 21%, passing the limit was not always enough
# AID504770: growth inhibitors of E. coli YBA685 in a screen for V. cholerae RctB (chromosome II replication) inhibitors | E. coli YBA685 rctB-dependent plasmid, OD600 growth, 3 h; stronger effect = lower value | z-score (test concentration not listed) | 0.27% of 130,000 active | AID 504770; in the data active = z-score below about -2, passing the limit was not always enough
# PV pol inh: poliovirus RNA polymerase inhibition. 0.66% of 150,000 active. % elongation, % (compound at 16.7 µg/mL). poliovirus polymerase elongation, fluorescence polarization; stronger effect = lower value. P03300; in the data active = % elongation below about 90%
# MbtI inh: MbtI salicylate synthase inhibition; 0.89% of 100,000 active; P9WFX0; inhibition, % (concentration not given with the values); purified MbtI enzyme, fluorescence intensity read-out; in the data active = inhibition mostly above about 56%, no sharp cut-off; inactive = mostly below about 77%
# Target sequence (P9WFX0 whole entry, looked up): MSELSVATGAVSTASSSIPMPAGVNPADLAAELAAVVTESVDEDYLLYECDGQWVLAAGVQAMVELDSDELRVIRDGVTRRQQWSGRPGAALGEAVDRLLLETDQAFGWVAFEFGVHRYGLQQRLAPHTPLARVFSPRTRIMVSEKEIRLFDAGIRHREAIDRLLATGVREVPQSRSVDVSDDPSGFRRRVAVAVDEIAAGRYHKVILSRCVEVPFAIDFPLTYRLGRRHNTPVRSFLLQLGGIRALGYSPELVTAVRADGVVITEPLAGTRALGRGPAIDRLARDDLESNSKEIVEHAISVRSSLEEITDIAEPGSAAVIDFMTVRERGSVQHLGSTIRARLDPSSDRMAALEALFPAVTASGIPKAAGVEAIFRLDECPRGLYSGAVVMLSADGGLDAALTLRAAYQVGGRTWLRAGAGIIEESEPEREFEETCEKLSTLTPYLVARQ
# * marks the source's active call; other numbers are inactive results; . = no result given; ! = not active in a repeat. An excerpt weighted towards active compounds, which were near 1.4% of everything screened.
SMILES,MenB inh,AID504770,PV pol inh,MbtI inh
Cc1ccc(OCCn2cc(C(=O)c3cccs3)c3ccccc32)cc1,.,.,77*,.
N#Cc1c(-c2cccs2)cc(-c2ccc(C(=O)O)cc2)nc1SCc1cccs1,4,-0.4,78*,.
O=c1[nH]c(Nc2nc3ccccc3[nH]2)nc2cc(Cl)ccc12,10,-0.95,100,17
Cc1nn(CCC#N)c2c1P(=S)(N1CCCCC1)OC(c1ccccc1)=N2 (stereo not drawn),-57,0.55,90*,51
Nc1ccc2c(c1)ncn2C1CCCCC1,-10,-0.9,85*,90
O=C1NC(=O)N(C2CCCCC2)C(=O)/C1=C/c1ccc(Br)cc1,-15,1.9,100,34
CC1=NN(c2ccccc2)C(=O)C1C1C(=O)N(c2ccccc2)N=C1C (stereo not drawn),-3,-0.5,103,5
COCc1c(CN)cnc(C)c1N,-62,-0.8,104,77
O=C(CSc1n[nH]c(Cc2ccccc2)n1)NC1CCCCC1,-9,0.85,98,-9
C[N+]1(C)C2CCC1CC(OC(=O)C(CO)c1ccccc1)C2 (stereo not drawn),9,0.95,104,65*!
CCOc1ccccc1C1C(C#N)=C(SC)NC(=O)C1C(=O)OC (stereo not drawn),.,0.7,.,.
CCC(C(=O)N1CCCC1)n1nc(C)n2c(cc3occc32)c1=O (stereo not drawn),.,-1.4,.,.
NC(=O)n1c(CCC(=O)O)nc2sc3c(c2c1=O)CCC3,-28,0,85*,21
CCCc1ccc(OCC(=O)NC2CCCC2)cc1,.,-0.2,.,-16
CN(CC(=O)Nc1ccc(N2CCOCC2)cc1)Cn1nc(Nc2ccccc2F)sc1=S,-31,0.8,96,99*
O=C1NCCc2c(OC3CCCC3)cccc21,-22,-0.7,105,-2
Cc1ccc(C(=O)Nc2ccccc2C)cc1,11,-0.65,100,5
Cc1ccc(C)n1-c1ccc(C(=O)NCC(=O)O)cc1,-13,-0.6,69*,8
Cc1[nH]nc2c1C(c1ccccc1F)N(C)C2=O (stereo not drawn),-22,0.3,99,-10
CN1CCc2nc3sc(C(=O)Nc4ccccc4C(F)(F)F)c(N)c3cc2C1,.,.,31*,.
CCOC(=O)c1c(C)oc2nc(COC(=O)c3cc(-c4ccc(Cl)cc4)nc4ccccc34)nc(N)c12,-23,-4.7*,105,-10
Cc1cc(C)c2c(=O)n(C(=O)c3cccs3)sc2n1,16,-0.6,121,100*
CC(C)c1ccc(N2C(=O)Cc3c2nc(N)c2c(N)nc(N4CCCC4)c(C#N)c32)cc1,-8,0.1,102,-113
COc1ccccc1N1CCN(C(=O)c2nc(-c3ccc(C)cc3)n3c2CCCCC3)CC1,.,.,109,.
Cc1ccc(C(=O)Nc2cc(C)cc(C)c2)cc1,-26,1.1,106,-3
SMILES,MenB inh,AID504770,PV pol inh,MbtI inh
C=CCN(CC=C)Cn1nc(Nc2ccccc2F)sc1=S,3,0.35,107,99*
COC(=O)c1cc(NC(=S)NN2CCOCC2)cc(C(=O)OC)c1,45*,0.6,99,4
O=C(Sc1cccs1)C1COc2ccccc2O1 (stereo not drawn),.,-2.3*,.,.
NCc1ccc(CN2CCCCCC2)cc1,-16,-0.3,101,-5
O=C(CSc1nnc(-c2ccco2)c(-c2ccco2)n1)Nc1ccc(C(=O)O)cc1,.,0.7,.,.
Nc1nc(N)c2[nH]c(C3CCCCC3)nc2n1,-6,-1,79*,79
O=C(COc1ccc(Cl)cc1)OCc1ccc(Br)cc1,.,0.9,99,-9
CC(C)n1nnnc1SCC(=O)c1ccc(F)cc1,28*,-0.3,101,0
CCOC(=O)Cn1cc(I)c(=O)[nH]c1=O,-20,0.1,101,-4
Cn1c(CC2Sc3ccccc3NC2=O)nnc1SCC(=O)c1ccccc1 (stereo not drawn),.,0.25,.,.
CCN(C(=O)Cn1ncc2c1-c1ccccc1OC2)c1ccccc1,.,-0.75,.,.
O=S(N=C(c1ccccc1)c1ccccc1)c1ccccc1 (stereo not drawn),-21,-0.75,101,68*
CCOC(=O)CC(=O)c1ccccc1,34*,-0.85,107,16
COC(=O)Cn1ncc2c3ccccc3n(Cc3ccccc3F)c2c1=O,4,1.4,102,16
COCCN(Cc1ccccc1)C(=O)c1ccc2c(c1)NC(=O)CS2,-48,0.1,93,63*
CSc1ncc2c(n1)-c1ccccc1N(Cc1ccccc1)S2(=O)=O,.,.,-15*,.
NC(=O)CSc1nnc(COc2ccccc2Cl)n1C1CC1,-24,-0.5,.,-9
CC12C=CC(O1)C1C(=O)N(c3ccccc3Cl)C(=O)C12 (stereo not drawn),.,1.8,103,66*
CCOc1ccc(C(=O)CSc2nnc(-c3ccco3)c(-c3ccco3)n2)cc1NC(=O)CC,62*,1.5,100,94*
Cc1cc(C(=O)N/N=C2\C(=O)c3cccc4cccc2c34)c(C)o1,-35,0,102,4
CCC(=O)NC(=S)c1c(C)nc2sccn12,-222,-0.65,57*,15
CC(C)(C)NC(=O)Cc1ccccc1,38*,-0.6,102,-16
O=C1NC(=Nc2ccccc2)S/C1=C/C=C/c1ccco1,-164,-0.35,106,1
Cc1ccc(NC(=O)C(OC(=O)c2c(C)noc2C)c2ccccc2)cc1Cl (stereo not drawn),-14,0.35,104,-16
CC(Oc1ccc(/C=C(/C#N)C(=O)N2CCOCC2)cc1)C(=O)O (stereo not drawn),-12,-0.9,101,12
SMILES,MenB inh,AID504770,PV pol inh,MbtI inh
CN1CCN(C(=S)c2cccc(OCc3ccccc3)c2)CC1,-11,-0.45,101,33
COc1ccc(NC(=O)C(C)n2nnc3sc(-c4ccccc4)cc3c2=O)cc1Cl (stereo not drawn),.,.,76*,.
Cc1ccc2c(c1Br)C(=C(C#N)C#N)C(=O)N2,-53,-0.3,84*,-124
O=C(CSc1nnnn1Cc1ccccc1)c1ccccc1,-28,-0.05,101,-2
CCOc1ccc(S(=O)(=O)N=C2C=CC(=O)C=C2)cc1,19,-0.9,99,93*
COc1ccc(NC(=O)c2nc(S(C)(=O)=O)ncc2Cl)cc1Cl,-9,-0.85,102,88*
COc1ccc(-c2nn(-c3ccccc3)cc2C#N)cc1OC,.,1.5,101,-68
COc1ccc2c(c1)Cc1sc(NC(=O)c3cccc(F)c3)nc1-2,.,.,90,.
O=C1NC(=O)C(=Cc2ccc(N3CCCC3)o2)C(=O)N1,-142,-0.55,126,17
O=Nc1sc2ccc3ccccc3c2c1O,-5,0.1,95,69*
O=C1CCCC2=C1C(c1cccs1)CC(=O)N2c1ccccc1 (stereo not drawn),-14,1.7,110,.
Cc1cc(C)nc(SCc2csc(N)n2)n1,-24,-0.4,98,1
Cc1cc(Cl)ccc1OCCSc1nnc(-c2cccs2)o1,.,.,10*,.
CCN(CC)CCNc1nc2c(c(=O)n(C)c(=O)n2C)n1Cc1ccc(F)cc1,.,0.1,.,-1
O=C(O)C(C(=O)/C=C/c1ccc2c(c1)OCO2)=C1SCCS1,-261,-0.45,98,.
N#Cc1nccnc1S(=O)(=O)c1cccs1,.,-7.8*,.,.

# Screening data as filed in PubChem.
